Source: PubChem BioAssay (NCATS)
Results filed as inconclusive are left out. Activity calls are given as the source filed them. Unless noted, calls follow the shape of the dose curve; as a rule, active = well fitted curve in either direction with a large enough effect (not every such curve was filed as active); inconclusive = small, poorly fitted or top-dose-only effect, or another doubt; inactive = flat fitted curve, though single readings scatter.

What was measured:
[1] = tested on: HIV-1 nucleocapsid protein NCp7 (binding to TG oligonucleotide); assay: HIV Nucleocapsid (AID 346; call rule not given here;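 also: potency is read from the fitted curve at half-maximal effect; potency is for inhibitors that block NC binding and lower polarization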); conditions: HIV-1 NC / fluorescein-TGTGTGTG probe, fluorescence polarization
Method in brief: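 HIV-1 NC (100 nM) binding to fluorescein-labelled ssDNA TG4xF (10 nM) in Hepes pH 7.5, 250mM NaCl, 1uM ZnCl2, TCEP and 2-mercaptoethanol; compounds pin-transferred, 1 hr room temperature, fluorescence polarization read on CCD imager.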

[2] = AP1 Signaling Pathway (AID 357);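 also: ME-180 reporter cells stimulated with EGF at its EC50 level; % is scaled to controls: 0 for no effect and ±100 for the full control effect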
Method in brief: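 Cells are seeded overnight, exposed to compound titrations and an EC50 level of EGF for 5 hours at 37 °C, then loaded with CCF4 dye for 2.5 hours. Beta-lactamase activity under the AP-1 element is read as a blue/green ratio.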

[3] = NFAT Signaling Pathway (AID 444); conditions: Jurkat NFAT-bla M1, carbachol, beta-lactamase ratio, 5 h; at 7.69 µM (top of the series);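 also: carbachol stimulus at about its EC50 of 1 µM final; % is scaled to controls: 0 for no effect and ±100 for the full control effect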
Method in brief: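 Read-out: CCF4 FRET ratio (460 nm/530 nm) after 1 h RT dye loading, used for %activity and AC50 from titration series. Cells: Jurkat NFAT-β-lactamase/M1 line, treated with compound plus 1 uM carbachol for 5 h, 37 °C.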

[4] = Stat Signaling Pathway (AID 446);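 also: ME-180 cervical cancer cells given 40 pM IL-6 alongside compound; SIE-controlled beta-lactamase reporter measured as 460/530 nm FRET emission ratio; % is scaled to controls: 0 for no effect and ±100 for the full control effect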
Method in brief: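 ME-180 cells carrying a SIE-driven beta-lactamase reporter are stimulated with 40 pM IL-6 for 5 h at 37C in the presence of compound. The 460/530 nm FRET substrate ratio is read after 2.5 h at RT. Data are normalised to 300 pM IL-6 and to 125 nM JAK inhibitor controls.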

[5] = target: Glucocorticoid receptor (Homo sapiens) (UniProt P04150); assay: GR-EFC Redistribution (AID 451; calls by dose curve; also: potency is read from the fitted curve at half-maximal effect); conditions: CHO-K1 GR-EFC translocation, beta-gal luminescence, 2 h
Glucocorticoid receptor (Homo sapiens), sequence (P04150 whole entry, looked up, the tested form may be a part): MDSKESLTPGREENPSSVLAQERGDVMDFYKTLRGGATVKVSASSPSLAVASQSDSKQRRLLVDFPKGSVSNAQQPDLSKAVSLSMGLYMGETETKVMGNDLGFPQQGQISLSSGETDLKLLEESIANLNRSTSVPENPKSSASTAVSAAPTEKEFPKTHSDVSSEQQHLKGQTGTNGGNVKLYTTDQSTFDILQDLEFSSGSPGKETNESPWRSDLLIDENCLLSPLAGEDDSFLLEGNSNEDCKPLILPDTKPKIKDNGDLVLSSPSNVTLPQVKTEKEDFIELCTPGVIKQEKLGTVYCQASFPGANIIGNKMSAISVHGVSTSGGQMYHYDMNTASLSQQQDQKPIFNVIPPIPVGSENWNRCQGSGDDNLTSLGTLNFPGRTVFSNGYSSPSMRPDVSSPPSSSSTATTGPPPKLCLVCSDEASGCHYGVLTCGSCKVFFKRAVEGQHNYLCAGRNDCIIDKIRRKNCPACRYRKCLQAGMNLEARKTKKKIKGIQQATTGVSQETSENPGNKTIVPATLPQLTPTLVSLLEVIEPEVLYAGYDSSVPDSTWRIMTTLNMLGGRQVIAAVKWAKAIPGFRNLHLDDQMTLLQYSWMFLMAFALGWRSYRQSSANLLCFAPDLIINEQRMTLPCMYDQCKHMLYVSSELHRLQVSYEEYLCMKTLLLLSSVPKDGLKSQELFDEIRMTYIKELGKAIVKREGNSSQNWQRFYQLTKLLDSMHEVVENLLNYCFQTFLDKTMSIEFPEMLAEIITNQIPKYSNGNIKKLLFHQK
Method in brief: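 Translocation of GR-ED fusion to nuclear EA restores b-gal, read by luminescence after 1 h room-temperature detection. Engineered CHO-K1 biosensor cells, 1,000/well, exposed 2 h at 37 C to titrations up to 46 uM final.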

[6] = target: Mitogen-activated protein kinase 10 (Mus musculus) (UniProt Q61831); assay: JNK3 AlphaScreen Assay (AID 530);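 also: kinase came from lysate of stimulated human HepG2 cells; signal reports phosphorylation of biotinylated GST-cJun 1-79 at Ser73 with 10 µM ATP; % is scaled to controls: 0 for no effect and ±100 for the full control effect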
Method in brief: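 Compound titrations were preincubated 15 minutes at room temperature with substrate, antibody and pre-activated JNK3-containing HepG2 lysate. Reactions were started with 10 uM ATP and stopped with EDTA-containing bead buffer for AlphaScreen detection.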

[7] = qHTS Assay for Lipid Storage Modulators (AID 1519; calls by dose curve); conditions: Drosophila S3 cells, BODIPY lipid droplet/cell ratio, laser cytometry, cells loaded with oleic acid; for activity change, negative = inhibition: at 57.5 µM (top of the series)
Method in brief: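 Cells seeded at 5,000 per well were treated with compounds over a concentration series and loaded with oleic acid (400 uM, as added). Lipid droplet fluorescence (488 nm excitation, 500-530 nm channel) was read by laser-scanning cytometry and normalized to 20 uM Triacsin C.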

[8] = Primary qHTS for small molecule stabilizers of the endoplasmic reticulum resident proteome: Secreted ER Calcium Modulated Protein (SERCaMP) assay (AID 1508630; active = well fitted curve in the direction sought with a large enough effect; an effect the other way counts as inactive or inconclusive; also: % is scaled to controls: 0 for no effect and ±100 for the full control effect)
Method in brief: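 GLuc-SERCaMP-expressing SH-SY5Y cells, pretreated 16 h with compound, are challenged with thapsigargin to empty ER calcium stores; after 4 h, coelenterazine is added directly to the medium and luminescence is imaged.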

[9] = target: Lysosomal acid glucosylceramidase (Homo sapiens) (UniProt P04062); assay: Glucocerebrosidase-p2 (AID 348; in the data active = potency below about 10 µM; also: potency is read from the fitted curve at half-maximal effect); conditions: purified GBA, blue fluorogenic substrate, 40 min
Lysosomal acid glucosylceramidase (Homo sapiens), sequence (P04062 whole entry, looked up): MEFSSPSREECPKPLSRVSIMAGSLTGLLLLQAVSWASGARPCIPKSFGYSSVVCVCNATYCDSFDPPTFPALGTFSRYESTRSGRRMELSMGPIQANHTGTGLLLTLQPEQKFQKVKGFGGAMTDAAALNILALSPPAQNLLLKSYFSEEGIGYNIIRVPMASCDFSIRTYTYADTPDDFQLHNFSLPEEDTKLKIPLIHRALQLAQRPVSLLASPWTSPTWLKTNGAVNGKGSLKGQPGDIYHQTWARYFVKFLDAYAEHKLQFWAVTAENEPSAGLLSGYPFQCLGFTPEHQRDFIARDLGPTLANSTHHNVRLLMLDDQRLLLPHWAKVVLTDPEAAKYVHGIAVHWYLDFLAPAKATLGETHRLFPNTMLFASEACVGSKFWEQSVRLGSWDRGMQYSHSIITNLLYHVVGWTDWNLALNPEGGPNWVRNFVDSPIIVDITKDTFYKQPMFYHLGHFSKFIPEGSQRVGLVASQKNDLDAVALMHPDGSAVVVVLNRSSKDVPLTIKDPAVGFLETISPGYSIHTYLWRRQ
Method in brief: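 Compounds titrated from 0.6 nM upwards against 0.2 nM enzyme in pH 5.9 citric acid/KH2PO4, taurocholate, tween-20; blue fluorogenic substrate 80 uM, 40 min room temperature, stopped and read Ex 365/Em 440 for AC50.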

[10] = target: Cytochrome P450 1A2 (Homo sapiens) (UniProt P05177); assay: p450-cyp1a2 (AID 410; calls by dose curve; also: potency is read from the fitted curve at half-maximal effect;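 as to activity change, negative = inhibition: -100% = full effect of reference inhibitor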)
Cytochrome P450 1A2 (Homo sapiens), sequence (P05177 whole entry, looked up): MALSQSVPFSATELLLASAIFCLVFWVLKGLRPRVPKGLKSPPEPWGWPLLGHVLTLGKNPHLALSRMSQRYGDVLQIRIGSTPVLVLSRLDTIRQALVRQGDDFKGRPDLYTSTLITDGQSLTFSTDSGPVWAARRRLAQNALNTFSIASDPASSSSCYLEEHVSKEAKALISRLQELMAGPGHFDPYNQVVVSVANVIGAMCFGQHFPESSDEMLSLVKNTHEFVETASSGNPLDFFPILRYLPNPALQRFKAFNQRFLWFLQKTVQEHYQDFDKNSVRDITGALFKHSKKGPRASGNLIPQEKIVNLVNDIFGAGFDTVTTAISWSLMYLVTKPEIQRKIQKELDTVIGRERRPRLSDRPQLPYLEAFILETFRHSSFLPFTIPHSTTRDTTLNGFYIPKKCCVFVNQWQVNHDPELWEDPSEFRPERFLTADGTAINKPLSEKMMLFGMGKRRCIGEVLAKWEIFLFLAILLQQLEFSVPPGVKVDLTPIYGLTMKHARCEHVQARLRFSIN
Method in brief: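 Luminescent readout of luciferin formed from Luciferin-ME by human CYP1A2; data normalized against complete inhibition by 57 uM furafylline. Enzyme 20nM, substrate 100uM at Km, 100mM KPO4 buffer, 60 min reaction at room temperature.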

[11] = target: Cytochrome P450 3A4 (Homo sapiens) (UniProt P08684); assay: qHTS Assay for Inhibitors and Substrates of Cytochrome P450 3A4 (AID 884; active = well fitted curve in the direction sought with a large enough effect; an effect the other way counts as inactive or inconclusive; also: % is scaled to controls: 0 for no effect and ±100 for the full control effect; nearly all actives have a fitted effect of over 50% in size)
Cytochrome P450 3A4 (Homo sapiens), sequence (P08684 whole entry, looked up): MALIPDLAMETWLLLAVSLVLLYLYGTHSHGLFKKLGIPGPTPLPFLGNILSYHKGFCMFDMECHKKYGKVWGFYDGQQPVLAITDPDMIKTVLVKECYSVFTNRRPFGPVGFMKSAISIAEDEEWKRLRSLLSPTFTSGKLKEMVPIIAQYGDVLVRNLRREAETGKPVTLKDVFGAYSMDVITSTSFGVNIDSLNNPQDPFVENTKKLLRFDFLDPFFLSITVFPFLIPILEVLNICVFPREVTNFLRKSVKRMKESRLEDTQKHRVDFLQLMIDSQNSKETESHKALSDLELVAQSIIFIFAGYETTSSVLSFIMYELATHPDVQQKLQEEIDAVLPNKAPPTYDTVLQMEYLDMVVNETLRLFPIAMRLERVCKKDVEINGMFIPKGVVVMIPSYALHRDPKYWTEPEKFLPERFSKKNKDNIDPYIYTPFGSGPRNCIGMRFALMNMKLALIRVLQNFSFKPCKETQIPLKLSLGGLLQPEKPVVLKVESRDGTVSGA
Method in brief: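 20 nM human CYP3A4 with 25 uM Luciferin-PPXE (at KM) in 200 mM KPO4, preincubated 10 min with compound; NADPH regeneration started a 60 min RT reaction. Luciferin detected by luminescence, normalized to 57 uM ketoconazole as full inhibition.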

[12] = qHTS Assay for Identification of Small Molecule Agonists for Hypoxia Response Element Signaling Pathway (AID 914; active = well fitted activation curve with a large enough effect in the signal ratio, with a control signal flat, not every such curve was filed as active; the % refers to the signal ratio; also: % of control where 0% means no effect); conditions: ME-180 (cervical carcinoma) HRE-bla reporter, beta-lactamase ratio, CoCl2, 17 h; activation: stronger effect = higher value
Method in brief: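 HRE-bla ME-180 cells, overnight plating in Opti-MEM with 0.5% dialyzed FBS; cpd titration + EC50 CoCl2, 17 h, 37 degrees Celsius; CCF4 2.5 h RT; 460/530 nm ratio; AC50.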

[13] = target: 3',5'-cyclic-AMP phosphodiesterase 4B (Homo sapiens) (UniProt Q07343); assay: qHTS Assay for Inhibitors of PDE-IV (AID 607; active = well fitted activation curve with a large enough effect in the main read-out, with a control signal flat, not every such curve was filed as active; also: % of control where 0% means no effect)
3',5'-cyclic-AMP phosphodiesterase 4B (Homo sapiens), sequence (Q07343 whole entry, looked up): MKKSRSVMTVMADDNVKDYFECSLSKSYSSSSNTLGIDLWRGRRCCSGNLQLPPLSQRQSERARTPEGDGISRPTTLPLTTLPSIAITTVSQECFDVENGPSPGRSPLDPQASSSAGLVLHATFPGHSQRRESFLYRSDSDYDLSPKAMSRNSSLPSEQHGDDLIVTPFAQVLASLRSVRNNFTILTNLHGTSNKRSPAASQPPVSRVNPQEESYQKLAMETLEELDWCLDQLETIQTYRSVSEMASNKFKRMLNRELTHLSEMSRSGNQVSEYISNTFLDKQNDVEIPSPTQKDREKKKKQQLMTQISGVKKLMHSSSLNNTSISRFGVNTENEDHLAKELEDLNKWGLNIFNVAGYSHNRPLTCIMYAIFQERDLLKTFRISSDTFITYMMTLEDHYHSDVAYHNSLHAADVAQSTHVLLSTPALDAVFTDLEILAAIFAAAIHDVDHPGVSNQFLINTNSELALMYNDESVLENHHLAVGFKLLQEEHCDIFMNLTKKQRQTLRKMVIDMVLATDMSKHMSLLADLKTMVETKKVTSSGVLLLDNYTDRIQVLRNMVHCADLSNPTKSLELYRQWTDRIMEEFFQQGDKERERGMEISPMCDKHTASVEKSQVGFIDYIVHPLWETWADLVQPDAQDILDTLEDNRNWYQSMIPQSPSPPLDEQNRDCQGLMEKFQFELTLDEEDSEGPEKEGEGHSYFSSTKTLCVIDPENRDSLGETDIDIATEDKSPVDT
Method in brief: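 HEK293 ACTOne cells with CNG channel (1000/well), endogenous PDE4; membrane potential dye, compounds up to 22.9 uM final. Fluorescence Ex 535/Em 590; RO 20-1724 (100 uM final) as reference.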

[14] = target: Cytochrome P450 3A4 (Homo sapiens) (UniProt P08684); assay: qHTS Assay for Activators of Cytochrome P450 3A4 (AID 885; active = well fitted curve in the direction sought with a large enough effect; an effect the other way counts as inactive or inconclusive; also: nearly all actives have a fitted effect of over 65% in size)
Method in brief: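 Human CYP3A4 (20 nM) with Luciferin-PPXE at 25 uM (its KM) in 200 mM KPO4; 10 min compound preincubation, then NADPH regeneration and 60 min reaction at RT. Luciferin read by luminescence; normalized to 57 uM ketoconazole full inhibition.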

[15] = target: Glucocorticoid receptor (Homo sapiens) (UniProt P04150); assay: GR-GFP Redistribution (AID 450;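 active = compounds whose dose series gives a full or clear partial fitted curve of increased nuclear translocation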; also: potency is read from the fitted curve at half-maximal effect); conditions: U2OS GR-GFP nuclear translocation, laser cytometry, 2 h
[16] = target: Dual specificity protein kinase CLK4 (Homo sapiens) (UniProt Q9HAZ1); assay: qHTS Assay for Inhibitors of CDC-like Kinase 4 (Kinase-Glo Assay) (AID 1770; active = well fitted curve in the direction sought with a large enough effect; an effect the other way counts as inactive or inconclusive; also: % is scaled to controls: 0 for no effect and ±100 for the full control effect; nearly all actives have a fitted effect of over 65% in size)
Dual specificity protein kinase CLK4 (Homo sapiens), sequence (Q9HAZ1 whole entry, looked up): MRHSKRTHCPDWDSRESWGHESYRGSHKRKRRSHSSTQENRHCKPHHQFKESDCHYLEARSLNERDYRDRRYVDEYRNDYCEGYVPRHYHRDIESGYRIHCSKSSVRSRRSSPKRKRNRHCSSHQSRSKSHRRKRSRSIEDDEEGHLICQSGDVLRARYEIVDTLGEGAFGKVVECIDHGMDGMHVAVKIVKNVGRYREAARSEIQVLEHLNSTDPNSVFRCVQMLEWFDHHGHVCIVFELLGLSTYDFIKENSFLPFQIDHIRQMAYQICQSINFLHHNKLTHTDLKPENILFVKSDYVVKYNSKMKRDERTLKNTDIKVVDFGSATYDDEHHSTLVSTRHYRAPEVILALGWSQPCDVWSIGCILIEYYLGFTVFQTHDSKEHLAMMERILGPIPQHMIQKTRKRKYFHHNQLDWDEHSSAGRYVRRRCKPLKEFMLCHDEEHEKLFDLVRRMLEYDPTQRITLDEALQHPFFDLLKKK
Method in brief: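 Recombinant human Clk4 (25 nM) phosphorylated RS repeat peptide (100 uM) with 1 uM ATP in Tris pH 7.5/MgCl2/EGTA/DTT/Triton buffer for 4.5 h at room temperature. Residual ATP was quantified by Kinase-Glo luciferase luminescence.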

[17] = target: Dual specificity protein kinase CLK4 (Homo sapiens) (UniProt Q9HAZ1); assay: qHTS Assay for Inhibitors of CDC-like Kinase 4 (ADP-Glo Assay) (AID 1771; active = well fitted curve in the direction sought with a large enough effect; an effect the other way counts as inactive or inconclusive; also: % is scaled to controls: 0 for no effect and ±100 for the full control effect; nearly all actives have a fitted effect of over 70% in size)
Method in brief: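 Luminescence from ADP-Glo reports ADP produced by 25 nM Clk4 acting on 100 uM RS repeat peptide with 1 uM ATP over 1 hr at room temperature; residual ATP is depleted before ADP is converted to ATP for detection.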

[18] = target: Dual specificity protein kinase CLK4 (Homo sapiens) (UniProt Q9HAZ1); assay: qHTS Assay for Inhibitors of CDC-like Kinase 4 (ADP-FP Assay) (AID 1795; active = well fitted curve in the direction sought with a large enough effect; an effect the other way counts as inactive or inconclusive; also: % is scaled to controls: 0 for no effect and ±100 for the full control effect; nearly all actives have a fitted effect of over 60% in size)
Method in brief: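 Recombinant human Clk4 (6.25 nM) phosphorylated RS repeat peptide (100 uM) with 1 uM ATP in Tris pH 7.5/MgCl2/EGTA/DTT/Triton buffer for one hour. ADP was quantified by Transcreener competitive fluorescence polarization against an ADP calibration curve.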

[19] = target: Ubiquitin carboxyl-terminal hydrolase 1 (Homo sapiens) (UniProt O94782); assay: Inhibitors of USP1/UAF1: Pilot qHTS (AID 504865; active = well fitted curve in the direction sought with a large enough effect; an effect the other way counts as inactive or inconclusive;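 also: rhodamine fluorescence freed from ubiquitin-rhodamine substrate followed over time; top concentration of the series differs between compounds; % is scaled to controls: 0 for no effect and ±100 for the full control effect; nearly all actives have a fitted effect of over 35% in size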)
Ubiquitin carboxyl-terminal hydrolase 1 (Homo sapiens), sequence (O94782 whole entry, looked up): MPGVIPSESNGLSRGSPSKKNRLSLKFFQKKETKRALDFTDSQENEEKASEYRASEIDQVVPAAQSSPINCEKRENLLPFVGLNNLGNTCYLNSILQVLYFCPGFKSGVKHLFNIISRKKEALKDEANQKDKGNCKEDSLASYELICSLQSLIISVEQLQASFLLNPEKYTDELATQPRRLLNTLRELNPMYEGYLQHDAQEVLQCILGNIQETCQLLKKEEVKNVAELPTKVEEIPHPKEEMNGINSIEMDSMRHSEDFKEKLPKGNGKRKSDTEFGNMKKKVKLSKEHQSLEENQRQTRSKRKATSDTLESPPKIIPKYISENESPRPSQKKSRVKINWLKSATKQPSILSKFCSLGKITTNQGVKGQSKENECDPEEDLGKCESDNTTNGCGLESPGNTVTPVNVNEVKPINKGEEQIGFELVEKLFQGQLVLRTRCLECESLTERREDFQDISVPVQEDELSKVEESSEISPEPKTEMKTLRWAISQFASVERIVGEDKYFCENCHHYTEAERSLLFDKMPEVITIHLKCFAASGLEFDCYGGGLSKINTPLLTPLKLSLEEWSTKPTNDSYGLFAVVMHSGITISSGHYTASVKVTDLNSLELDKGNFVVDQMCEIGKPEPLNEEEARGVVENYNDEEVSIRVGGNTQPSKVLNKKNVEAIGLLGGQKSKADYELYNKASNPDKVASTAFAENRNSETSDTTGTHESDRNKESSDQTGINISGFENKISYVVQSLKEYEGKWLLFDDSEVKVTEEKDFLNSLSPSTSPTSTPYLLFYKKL
Method in brief: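 USP1/UAF1 complex (1nM) preincubated with compound 15 min at room temperature, then Ub-Rho substrate (150nM final) added. Fluorescence read kinetically at 480/540 nm, 6 reads every 60 seconds. Buffer: 50mM HEPES pH 7.8, 0.5mM EDTA, 0.1 mg/ml BSA, 1mM TCEP, 0.01% Tween-20.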

[20] = measured here: cell count channel max response
[21] = measured here: lipid channel max response

O=C(c1ccncc1)N1CCC[C@@]2(CCN(Cc3nccs3)C2)C1
inactive: Potency [1] > 20 µM | outcome [2] | activity change, negative = inhibition [3] 5.07% | outcome [4] | Potency [5] > 46 µM | outcome [6] | activity change, negative = inhibition [7] 3.49% | outcome [8]
15.4%: max response [7, 21]
8.75%: max response [7, 20]

N#Cc1cccc(NC(=O)N2CC3(CCN(C(=O)Oc4ccccc4)CC3)C2)c1
2.3%: max response [7, 21]
-4.33%: max response [7, 20]
inactive: Potency [1] > 20 µM | Potency [9] > 11.4 µM | outcome [2] | activity change, negative = inhibition [3] 17.6% | outcome [4] | Potency [5] > 46 µM | outcome [6] | Potency [11] | activation [12] -17.9% | activity change, negative = inhibition [7] 1.56% | outcome [8]
active: Potency [10] 15.8 µM

c1ccc(N2CC3(CCNCC3)C2)cc1
20.7%: max response [7, 21]
11.6%: max response [7, 20]
inactive: Potency [1] > 20 µM | Potency [9] > 11.4 µM | outcome [2] | Potency [10] | activity change, negative = inhibition [3] -5.86% | outcome [4] | Potency [5] > 46 µM | outcome [6] | Potency [13] | activity change, negative = inhibition [7] 3.32% | outcome [8]

c1ccc(CN2CC[C@@]3(CCCNC3)C2)cc1
8.29%: max response [7, 20]
inactive: Potency [1] > 20 µM | Potency [9] > 11.4 µM | outcome [2] | activity change, negative = inhibition [3] 2.89% | outcome [4] | Potency [5] > 46 µM | outcome [6] | Potency [14] | activation [12] 10.9% | activity change, negative = inhibition [7] 3.83% | outcome [8]
14.7%: max response [7, 21]

CN1CCC2(CC1)CCN(C(=O)Oc1ccccc1)CC2
2.61%: max response [7, 20]
7.31%: max response [7, 21]
inactive: Potency [1] > 20 µM | Potency [9] > 11.4 µM | outcome [2] | Potency [10] | outcome [4] | Potency [5] > 46 µM | outcome [6] | activity change, negative = inhibition [7] 2.73% | outcome [8]

CN1CC[C@@]2(CCCN(C(=O)c3csnn3)C2)C1
inactive: Potency [9] > 11.4 µM | outcome [2] | Potency [10] | activity change, negative = inhibition [3] -23.3% | outcome [4] | Potency [5] > 46 µM | outcome [6] | Potency [13] | activity change, negative = inhibition [7] -3.58% | outcome [8]
-16.8%: max response [7, 21]
-13.7%: max response [7, 20]

COC(=O)N1CCC2(CCN(CC(C)C)CC2)CC1
inactive: Potency [1] > 20 µM | Potency [9] > 11.4 µM | outcome [2] | Potency [10] | outcome [4] | Potency [5] > 46 µM | outcome [6] | Potency [13] | activity change, negative = inhibition [7] 0.631% | outcome [8]
-4.41%: max response [7, 21]
-7.4%: max response [7, 20]

CN1CCN(c2ncc3ncc(=O)n(C)c3n2)CC1
-0.0774%: max response [7, 20]
active: Potency [10] 12.6 µM
1.21%: max response [7, 21]
inactive: Potency [9] > 11.4 µM | outcome [2] | activity change, negative = inhibition [3] 11.5% | outcome [4] | Potency [15] > 9.22 µM | Potency [5] > 46 µM | outcome [6] | Potency [13] | activity change, negative = inhibition [7] 3.09% | outcome [16] | outcome [17] | outcome [18] | Potency [19] | outcome [8]

C[C@@H]1O[C@@H](O[C@H]2CC[C@]3(C=O)C4CC[C@]5(C)[C@@H](C6=CC(=O)OC6)CC[C@]5(O)[C@@H]4CC[C@]3(O)C2)[C@H](O)[C@H](O)[C@H]1O (stereo partly drawn)
inactive: outcome [8]
